The subject of this assay is E. coli TESEC Mtb Alr. The experiment in a line: growth (OD600 after 10 h); higher = more growth (less inhibition). The note with it: compound 0.1 mM. How it is done: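 TESEC Mtb Alr E. coli, or the Alr+ wild-type control, in 384-well plates with Prestwick library compounds at 0.1 mM and 1% DMSO, across arabinose induction levels of 1E3 to 1E7 nM. Growth is read as OD600 after 10 h at 37 °C in triplicate biological replicates.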

Setting [1] is: arabinose 1000 nM, raw OD600 reference: median of DMSO wells 0.294, cell-free background 0.041.
The mark [2] stands for this setting: arabinose 10000 nM, raw OD600 reference: median of DMSO wells 0.264, cell-free background 0.041.
[3] abbreviates: arabinose 100000 nM, raw OD600 reference: median of DMSO wells 0.201, cell-free background 0.041.
The mark [4] stands for this setting: arabinose 1000000 nM, raw OD600 reference: median of DMSO wells 0.193, cell-free background 0.041.
The mark [5] stands for this setting: arabinose 10000000 nM, raw OD600 reference: median of DMSO wells 0.146, cell-free background 0.041.

Counter-ions that a name gives are not always drawn. ± gives the standard deviation of the averaged measurements.

As for `O=C1c2ccccc2C(=O)C1c1ccccc1` [Phenindione], the growth was 0.298 ± 0.0061 under setting [1]; 0.268 ± 0.011 under setting [2]; 0.197 ± 0.03 under setting [3]; 0.166 ± 0.0028 under setting [4]; 0.147 ± 0.004 under setting [5].
In the case of `CC(C)C(=O)c1c(C(C)C)nn2ccccc12` [Ibudilast], the growth is 0.221 ± 0.0062 under setting [1]; 0.245 ± 0.0022 under setting [2]; 0.148 ± 0.0046 under setting [3]; 0.134 ± 0.0043 under setting [4]; 0.127 ± 0.0043 under setting [5].
The matching figures for `OC(c1cc(C(F)(F)F)nc2c(C(F)(F)F)cccc12)C1CCCCN1` (stereo not given) [Mefloquine hydrochloride]: 0.0401 ± 0.0013, 0.0392 ± 0.0005, 0.0403 ± 0.00056, 0.0392 ± 0.00017 and 0.0398 ± 0.00036.
In the same order, the values of `CCCCN(CCCC)CCCOC(=O)c1ccc(N)cc1` [Butacaine] are 0.284 ± 0.019, 0.275 ± 0.01, 0.181 ± 0.013, 0.189 ± 0.0068 and 0.14 ± 0.0032.
In the same order, the values of `O=C(c1ccccc1)c1ccc2n1CCC2C(=O)O` (stereo not given) [Ketorolac tromethamine] are 0.262 ± 0.015, 0.253 ± 0.013, 0.181 ± 0.01, 0.195 ± 0.0049 and 0.137 ± 0.0035.
Compound `CC1CCc2cc(F)cc3c(=O)c(C(=O)O)cn1c23` (stereo not given) [Flumequine] had a growth under setting [1] of 0.04537 ± 0.00031; a growth under setting [2] of 0.0396 ± 0.00065; a growth under setting [3] of 0.0452 ± 0.0012; a growth under setting [4] of 0.0416 ± 0.0004; a growth under setting [5] of 0.04987 ± 0.00029.
The matching figures for `CC1=C(/C=C/C(C)=C/C=C/C(C)=C/C(=O)O)C(C)(C)CCC1` [Retinoic acid]: 0.309 ± 0.012, 0.262 ± 0.006, 0.246 ± 0.0066, 0.149 ± 0.006 and 0.162 ± 0.015.
For `N#Cc1ccc(C(c2ccc(C#N)cc2)n2cncn2)cc1` [Letrozole], the growth is, setting by setting: under setting [1], 0.308 ± 0.006; under setting [2], 0.253 ± 0.0064; under setting [3], 0.243 ± 0.028; under setting [4], 0.16 ± 0.0045; under setting [5], 0.146 ± 0.0044.

Values taken from the supplement of paper PMC9262897, “Low-cost anti-mycobacterial drug discovery using engineered E. coli” (Nature Communications, 2022).
